The list is not random: actives were taken first. Their share in the collection is about 4.6%.
hgDAF-12 ag – activates the H. glycines DAF-12 receptor ligand-binding domain; HEK293 GAL4-hgDAF12 UAS-luciferase reporter, agonist luminescence; normalized to butyrate control; activation, % at 6.8 µM; actives 1.8% (n = 370,000);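 active = activation above a cutoff set at the mean of all screened compounds plus 3 SD, cut at about 10% in these data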;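 note: 0% = DMSO wells and 100% = sodium butyrate wells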
DAX1 inh-1 – inhibits human nuclear receptor DAX1; HEK293 Gal4-DAX1 luciferase reporter, luminescence; inhibition, % at 6.75 µM; actives 0.99% (n = 340,000); AID 504766;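 active = inhibition above the mean over all tested compounds plus 3 SD, cut at about 4.2% in these data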;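 note: 0% = DAX1-transfected cells with DMSO and 100% = empty-vector control cells with DMSO; inhibition shows as a rise in luminescence from relieved DAX1 repression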
Target sequence (P51843 207-470 limits assumed): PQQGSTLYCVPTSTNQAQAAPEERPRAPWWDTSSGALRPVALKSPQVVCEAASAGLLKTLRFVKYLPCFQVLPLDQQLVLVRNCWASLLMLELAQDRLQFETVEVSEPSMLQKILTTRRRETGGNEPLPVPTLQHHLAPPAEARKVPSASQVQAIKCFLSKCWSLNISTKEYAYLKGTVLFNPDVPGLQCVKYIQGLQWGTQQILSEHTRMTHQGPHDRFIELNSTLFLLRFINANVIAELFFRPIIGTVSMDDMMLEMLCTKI
ssDAF-12 act – activates DAF-12 receptor from parasite S. stercoralis. AID 652126. actives 1% (n = 370,000). HEK293 ssDAF-12/GRIP1 lit1-tk-luc reporter, luminescence; % of 3 µM dafachronic acid response. activation, % at 6.8 µM;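 active = activation above the mean over all tested compounds plus 3 SD, cut at about 0.9% in these data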;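 note: 0% = DMSO-only wells and 100% = 3 µM delta7-dafachronic acid wells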
hcDAF-12 act – H. contortus DAF-12 activation, primary screen; HEK293 hcDAF-12 lit1-tk-luc reporter, luminescence; 0% DMSO, 100% Δ7-dafachronic acid; activation, % at 6.8 µM; actives 1.4% (n = 370,000); AID 652067;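 active = activation above the mean of all tested compounds plus 3 SD, cut at about 5.5% in these data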;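 note: 100% = response to 3 µM Δ7-dafachronic acid high control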
Wee1 stabilizer – blocks degradation of human Wee1 kinase | P30291 | reporter increase, % at 5 µM | actives 1.2% (n = 220,000) | HeLa Luc-Wee1K328M stability, luciferase luminescence; 100% = proteasome inhibitor MG132 effect;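 active = activation above the mean of all tested compounds plus 3 SD, set per screening run, cut at about 8.8% in these data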;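 note: cells exposed to compound for 20 h before luminescence read; 0% = DMSO alone and 100% = MG132 at 30 µM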
DAX1 inh-2 – inhibitors of DAX1 repression of SF-1 activated StAR promoter | HEK293T StAR-luciferase reporter, SF-1/DAX-1 repression relief | inhibition, % at 6.8 µM | AID 652010 | actives 1.1% (n = 370,000);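 active = inhibition above the mean over all tested compounds plus 3 SD, cut at about 3.6% in these data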;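 note: 0% = DAX-1 cells with DMSO and 100% = cells lacking DAX-1 with DMSO; higher inhibition means more luminescence from relief of DAX-1 repression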
* = called active by the depositor; . = not tested or not shown.

SMILES | hgDAF-12 ag | DAX1 inh-1 | ssDAF-12 act | hcDAF-12 act | Wee1 stabilizer | DAX1 inh-2
COc1ccccc1N1CCN(/N=C/c2ccc(C(=O)O)cc2)CC1 | 11* | 1 | 0 | 3 | . | 1
CCOCCOC(=O)c1[nH]c2c(c1C)C(=O)CC(c1ccccc1)C2 (centres undefined) | -2 | -2 | -1 | 0 | . | 0
Cc1cc(C)cc(OCC(=O)N2N=C(C(F)(F)F)CC2(O)C(C)(C)C)c1 (centres undefined) | -1 | 0 | -1 | -1 | -2 | -1
COCCNC(=O)COC(=O)C1=Cc2ccccc2OC1 | -2 | 4.7* | 0 | 0 | -2 | 0
N#C/C(=C\Nc1ccccc1O)c1nc2ccccc2o1 | 5 | 2 | 0 | 6.3* | 0 | 0
COc1ccccc1C(=O)Nc1nnc(S(=O)(=O)N2CCC(C)CC2)s1 | 3 | 5.0* | -1 | 1 | . | 0
Nc1ccc(S(N)(=O)=O)cc1N | 13* | 7.3* | 1 | 4 | -2 | 3
CCCn1c2c(c(O)c(C(=O)Nc3nc4ccccc4s3)c1=O)CCCC2 | 1 | 2 | 0 | 6.0* | 2 | 0
COCCNC(=O)C(=O)N/N=C/c1cccs1 | 2 | 2 | 0 | 3 | 2 | 1
CC(C)(C)c1nnc(NC(=S)Nc2ccccc2)s1 | 11* | 0 | 0 | 1 | 0 | 3
CCOC(=O)[C@]12CCCC=C1N(CCCOC)C(=O)[C@@H]2CC(=O)NCCCCc1ccccc1 | 1 | . | -1 | -2 | . | -1
Cc1ccc2nc(N(CCCN(C)C)C(=O)c3ccco3)sc2c1 | 3 | 0 | -2 | 2 | 10* | 1
CCOC(=O)c1nn(-c2ccc3ccccc3c2)cc1O | 13* | 1 | -2 | 2 | -3 | 4.4*
Cc1ccc(F)cc1C(=O)N1CCCC(c2cc(C(=O)NCc3ccccc3)no2)C1 (centres undefined) | 2 | . | -1 | -1 | . | 4.0*
Cn1ccnc1SCc1cn2cc(Br)ccc2n1 | 8 | 0 | 1.2* | 3 | 0 | 1
N#C/C(C(=O)NCc1ccco1)=C1/SC(Cc2ccc(Cl)cc2)C(=O)N1c1ccccc1 (centres undefined) | 1 | 1 | -2 | -2 | 0 | 0
O=C(COC(=O)C1=Cc2ccccc2OC1)NCc1ccccc1 | 2 | -1 | -1 | -1 | . | 0
CCn1cnc2cc(NCc3ccc(C)cc3)ccc21 | 4 | 2 | -1 | 1 | 0 | 4.4*
COc1ccc(-c2noc(-c3ccoc3C)n2)cc1 | 11* | 7.5* | 1.7* | 5 | 0 | 4.0*
COC(=O)[C@]1(C)N[C@H](CN(C)C(=O)C2CCCCC2)[C@@H]2C(=O)N(Cc3ccccc3)C(=O)[C@@H]21 | -1 | 0 | -1 | -1 | . | 0
O=C(N/N=C/c1ccccn1)c1ccccc1 | 8 | -1 | -1 | 4 | 2 | 2
COCCn1c(SCC(=O)Nc2ccc(NC(C)=O)cc2)nc2c([nH]c3ccccc32)c1=O | 3 | 0 | 0 | 5 | . | -2
O=C(NCc1csc(-c2cccs2)n1)C1CCCCC1 | 8 | 4.5* | 0 | 4 | 2 | 1
CC(On1nnc2ccc(S(=O)(=O)N3CCOCC3)cc21)C(=O)Nc1ccccc1F (centres undefined) | 0 | 5.0* | -1 | 0 | . | 1
COc1cc(-c2cnc3c(NC=O)cc(-c4ccccc4Cl)cn23)cc(OC)c1OC | -8 | . | -1 | 1 | . | 4.2*
SMILES | hgDAF-12 ag | DAX1 inh-1 | ssDAF-12 act | hcDAF-12 act | Wee1 stabilizer | DAX1 inh-2
Cc1nnc(SCC(=O)Nc2nc3c(s2)CC(C)CC3)s1 (centres undefined) | 1 | 0 | -2 | -4 | 8.9* | -1
CCc1ccccc1NC(=O)[C@@H]1CCC(=O)N1C1OC(=O)c2ccccc21 (some centres undefined) | 0 | 3 | -1 | -1 | . | 0
CCOC(=O)C/C(C)=N\Nc1nc(-c2ccccc2)cs1 | 2 | -1 | 1.7* | 1 | 0 | 1
CCOC(=O)/C=C/c1ccc2oc3ccccc3c(=O)c2c1 | 7 | 1 | 2.0* | 5 | . | 1
O=C(CCc1ccccc1)NC(=S)Nc1cccc(Br)c1 | 6 | 1 | -1 | -1 | 0 | 0
COc1ccc2[nH]c3c(c2c1)CCN1C(=O)N([C@@H](C)C(=O)NCC2CCCO2)C(=O)[C@]31C (some centres undefined) | 6 | 5.7* | -1 | 2 | . | 0
COC(=O)c1cc2oc3ccccc3c2n1CC(=O)N1CCCc2ccccc21 | -2 | 1 | -1 | -1 | -1 | 1
COc1ccc(NC(=O)N2CCC(N(C)CCC(C)C)CC2)cc1OC | 5 | . | -1 | -3 | . | 0
COc1ccccc1C=NN=Cc1ccccc1O | 2 | 4 | 1 | 5 | . | 1
O=C(NC1CCCCC1)C(c1cccnc1)N(C(=O)c1ccc(Cl)nc1)C1CCCCC1 (centres undefined) | 1 | 1 | 1.7* | -1 | 0 | -1
O=C(O)CSc1nnc(-c2ccc3c(c2)OCO3)o1 | 3 | 0 | 0 | 1 | -2 | 0
N#C/C(=C(/O)CCl)c1nc(-c2ccccc2)cs1 | 3 | 0 | 1.3* | 4 | -2 | 1
Cc1ccc(C2=CCN(C)C(=O)N2c2ccc([N+](=O)[O-])cc2)cc1 | 4 | . | -1 | 0 | . | 0
Nc1nc(SCc2cccnc2)c2ncn(C3OC(CO)C(O)C3O)c2n1 (centres undefined) | 5 | -1 | 0 | 0 | . | 1
CCOc1ccc(S(=O)(=O)N2CCN(C(=O)c3ccc(C)c(S(=O)(=O)N4CCOCC4)c3)CC2)cc1 | -1 | -1 | -2 | -1 | . | -2
O=C(COc1ccc(Br)cc1Cl)c1ccc[nH]1 | 13* | 1 | -1 | 3 | -1 | 0
COc1ccc(C(C)=O)cc1CSc1nnc(Nc2ccccc2C)s1 | -3 | -1 | -2 | -2 | 1 | -1
O=C(c1ccccc1C(F)(F)F)N1CCN(S(=O)(=O)c2ccccc2)CC1 | -1 | 7.5* | -1 | -1 | -1 | 1
Cc1ccc(S(=O)(=O)N2CCC(C(=O)Nc3cccnc3)CC2)cc1 | -2 | 5.4* | -2 | 0 | . | 0
CCCOc1ccc(-c2nc(SCc3ccccc3)[nH]c(=O)c2C#N)cc1OC | 0 | 1 | 4.3* | 0 | . | 1
COc1ccc(C2/C(=C(/O)c3ccc(C)cc3)C(=O)C(=O)N2C)cc1 (centres undefined) | -2 | 0 | -1 | 0 | 0 | -1
COc1cccc(-c2noc(-c3ccoc3C)n2)c1 | 12* | 3 | 1 | 2 | 0 | 3
Cc1ccc(NS(=O)(=O)N(C)C)cc1 | 2 | 1 | -2 | 0 | 9.8* | 1
